A number with no mark means an inactive call.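 The calls were made as follows: active = activity change under -35% in any replicate well, with more than 20 beads read in that well; inactive = the rest.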
Target: Caspase recruitment domain-containing protein 9 (Homo sapiens) + E3 ubiquitin-protein ligase TRIM62 (Homo sapiens) (UniProt Q9H257+Q9BVG3)
Test: disruptors of CARD9-TRIM62 binding, primary screen, cell lysate, HEK293FT lysates, Luminex bead ELISA (AID 1259341);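 also: PE anti-Flag signal of Flag-CARD9 captured by myc-TRIM62 beads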
Conditions: PE fluorescence, active compounds read low, concentration not given here

Chain of Caspase recruitment domain-containing protein 9 (Homo sapiens) + E3 ubiquitin-protein ligase TRIM62 (Homo sapiens) (Q9BVG3 whole entry, looked up, the tested form may be a part): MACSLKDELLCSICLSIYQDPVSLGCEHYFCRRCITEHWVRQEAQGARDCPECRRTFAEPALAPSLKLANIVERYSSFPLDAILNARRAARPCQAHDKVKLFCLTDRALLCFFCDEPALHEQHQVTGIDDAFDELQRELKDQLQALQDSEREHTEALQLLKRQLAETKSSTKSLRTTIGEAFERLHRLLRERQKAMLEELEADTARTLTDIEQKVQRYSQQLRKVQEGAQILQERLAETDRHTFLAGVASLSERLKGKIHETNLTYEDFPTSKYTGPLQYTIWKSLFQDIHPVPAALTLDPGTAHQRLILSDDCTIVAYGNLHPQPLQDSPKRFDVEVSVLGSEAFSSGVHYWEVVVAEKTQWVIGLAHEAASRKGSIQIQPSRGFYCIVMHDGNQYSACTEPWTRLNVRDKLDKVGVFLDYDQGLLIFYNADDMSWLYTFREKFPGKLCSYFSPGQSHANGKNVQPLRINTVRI
Chain of Caspase recruitment domain-containing protein 9 (Homo sapiens) + E3 ubiquitin-protein ligase TRIM62 (Homo sapiens) (Q9H257 whole entry, looked up, the tested form may be a part): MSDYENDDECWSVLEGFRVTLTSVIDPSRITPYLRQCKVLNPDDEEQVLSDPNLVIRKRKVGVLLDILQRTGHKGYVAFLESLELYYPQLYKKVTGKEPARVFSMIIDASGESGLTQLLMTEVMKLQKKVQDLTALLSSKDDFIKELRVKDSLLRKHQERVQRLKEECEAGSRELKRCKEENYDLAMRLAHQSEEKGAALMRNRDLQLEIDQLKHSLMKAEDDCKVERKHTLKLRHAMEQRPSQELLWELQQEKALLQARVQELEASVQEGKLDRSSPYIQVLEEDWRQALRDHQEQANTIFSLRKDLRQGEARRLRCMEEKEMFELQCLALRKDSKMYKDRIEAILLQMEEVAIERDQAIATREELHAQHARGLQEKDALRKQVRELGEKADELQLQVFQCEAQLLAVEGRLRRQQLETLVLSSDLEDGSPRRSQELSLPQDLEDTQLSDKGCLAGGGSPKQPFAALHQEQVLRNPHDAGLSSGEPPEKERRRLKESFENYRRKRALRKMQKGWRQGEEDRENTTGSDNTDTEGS

Row | Compound | activity change, negative = inhibition
1 | CCN(CCNC(=O)C1CCN(S(=O)(=O)c2c(C)noc2C)CC1)c1ccccc1 | -0.84%
2 | Cc1ccc(-c2cc(C(=O)NCc3ccco3)c3ccccc3n2)o1 | -2.28%
3 | CCOC(=O)c1ccc(-c2ccc(C3CC(=O)Nc4cc5c(cc43)OCCO5)o2)cc1 (centres undefined) | -0.752%
4 | Cn1cccc1CNCCCSc1ncccn1 | 1.41%
5 | O=C1CC(c2ccco2)Cc2nc(N3CCc4ccccc4C3)ncc21 (centres undefined) | -4.59%
6 | C[C@H](CO)N1C[C@H](C)[C@@H](CN(C)CC2CCCCC2)OCCCC[C@H](C)Oc2ccc(NS(=O)(=O)c3cn(C)cn3)cc2C1=O | 9.05%
7 | CCc1nc(OCc2ccco2)c2sc3nc4c(cc3c2n1)COC(C)(C)C4 | -2.36%
8 | Cc1ccc(S(=O)(=O)Nc2ccc3c(c2)C(=O)N([C@H](C)CO)C[C@H](C)[C@@H](CN(C)CC2CCCCC2)OCCCC[C@H](C)O3)cc1 | 4.51%
9 | Cc1cnc(C)c(N2CCN(C(=O)[C@H]3CC[C@@H](N)C3)CC2)n1 | 2.01%
10 | COc1ccc(-c2nc(C)c(C(C)=O)n2O)cc1OC | -2.22%
11 | C[C@H](CO)N1C[C@H](C)[C@@H](CN(C)C(=O)C2CCCCC2)OCCCC[C@H](C)Oc2ccc(NS(=O)(=O)c3ccc(F)cc3)cc2C1=O | 9.27%
12 | O=C(Nc1nc(-c2ccco2)c(-c2ccco2)s1)c1ccc(F)cc1F | 6.3%
13 | Nc1cc2c(cc1-n1cccc1)OCCO2 | 4.12%
14 | C(=C\c1ccco1)/c1nc2ccccc2[nH]1 | -9.75%
